Data reported in PubChem BioAssay (NCI).
About 79,000 compounds went through this panel and 15% of them were active in at least one assay; those are over-represented in the sample as a whole. Calls of active or inactive are those of the source. Rule as the data show it: active = growth inhibition above about 70%; inactive = the rest.

Assays:
[1] = NCI Yeast Anticancer Drug Screen. Data for the rad52 strain (AID 147);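 also: 0% = growth of vehicle-treated control cultures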; settings: S. cerevisiae rad52 mutant growth inhibition, hits give high values
In short: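 Growth of repair-deficient yeast cells was compared between compound-treated and vehicle-treated cultures to give percent inhibition.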

[2] = NCI Yeast Anticancer Drug Screen. Data for the wt1 strain (AID 149);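 also: 0% = growth of vehicle-treated wt1 cultures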; settings: S. cerevisiae wt1 strain (SPY 50644) growth inhibition, hits give high values
In short: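 Vehicle-normalised growth inhibition; strain wt1; compound exposure.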

[3] = NCI Yeast Anticancer Drug Screen. Data for the rad50EPP+ strain (AID 151);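 also: 0% = growth of vehicle-treated control cultures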; settings: S. cerevisiae rad50 mutant strain, hits give high values
In short: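 Measured: growth inhibition of rad50EPP+ yeast. Reference: vehicle-treated controls. Screen uses strains with defined genetic alterations in DNA damage repair or cell cycle control.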

[4] = NCI Yeast Anticancer Drug Screen. Data for the mgt1 strain (AID 153); settings: S. cerevisiae mgt1 mutant growth inhibition, hits give high values
In short: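 Compounds were applied to mgt1 mutant yeast, and growth was then compared against vehicle-treated control cultures to give percent inhibition.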

[5] = NCI Yeast Anticancer Drug Screen. Data for the rad50 strain (AID 155);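 also: 0% = growth of vehicle-only cultures of the same strain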; settings: S. cerevisiae rad50 strain growth inhibition, hits give high values
In short: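 A DNA repair-deficient yeast mutant serves as the test organism; compound-induced growth inhibition is calculated against vehicle-treated cells.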

[6] = NCI Yeast Anticancer Drug Screen. Data for the mec2-1 strain (AID 157); settings: S. cerevisiae mec2-1 strain, hits give high values
In short: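 Compounds were applied to mec2-1 yeast cells. Their growth was then compared with that of vehicle-treated cultures to give growth inhibition.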

[7] = NCI Yeast Anticancer Drug Screen. Data for the rad14 strain (AID 159);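 also: 0% = growth of vehicle-treated control cultures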; settings: S. cerevisiae rad14 strain growth inhibition, hits give high values
In short: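 Vehicle-treated cultures served as the baseline for growth inhibition of a DNA repair-mutant yeast strain exposed to each compound.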

[8] = NCI Yeast Anticancer Drug Screen. Data for the sgs1 mgt1 strain (AID 161);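 also: 0% = growth of cultures given vehicle only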; settings: S. cerevisiae sgs1 mgt1 strain, hits give high values
In short: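 Yeast cells carrying a defined DNA-repair defect were exposed to test compounds. Growth inhibition was measured relative to vehicle-treated controls.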

[9] = NCI Yeast Anticancer Drug Screen. Data for the CLN2oe strain (AID 163);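 also: 0% = growth of vehicle-only control cultures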; settings: S. cerevisiae CLN2oe strain, hits give high values
In short: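 Cells of an engineered yeast line with disturbed cell-cycle regulation are treated with compound. Inhibition of growth is then calculated relative to the vehicle-treated reference.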

[10] = NCI Yeast Anticancer Drug Screen. Data for the cln2 rad14 strain (AID 165);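 also: 0% = growth equal to vehicle treated cultures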; settings: S. cerevisiae cln2 rad14 strain, hits give high values
In short: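 Strain: cln2 rad14 yeast, altered in cell cycle control and DNA damage repair. Read-out: growth inhibition vs vehicle.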

[11] = NCI Yeast Anticancer Drug Screen. Data for the bub3 strain (AID 167); settings: S. cerevisiae bub3 mutant strain, hits give high values
In short: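 Inhibition values come from growth of compound-treated mutant yeast normalised to vehicle-treated controls.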

[12] = NCI Yeast Anticancer Drug Screen. Data for the wt2 strain (AID 169);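 also: 0% = growth of vehicle-treated yeast cultures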; settings: S. cerevisiae wt2 strain growth inhibition, hits give high values
In short: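 Growth of compound-treated yeast is measured and expressed as inhibition relative to vehicle-only controls.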

[13] = NCI Yeast Anticancer Drug Screen. Data for the sgs1 strain (AID 173);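 also: 0% = growth of vehicle-only control cultures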; settings: S. cerevisiae sgs1 mutant, hits give high values
In short: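 Strain with an altered DNA repair or cell cycle pathway exposed to compound. Growth then measured. Value = inhibition versus vehicle control.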

[14] = NCI Yeast Anticancer Drug Screen. Data for the mlh1 rad18 strain (AID 175); settings: S. cerevisiae mlh1 rad18 strain growth inhibition, hits give high values
In short: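 A repair-deficient yeast strain is exposed to test compound, and growth is scored relative to vehicle-treated controls.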

[15] = NCI Yeast Anticancer Drug Screen. Data for the rad18 strain (AID 177); settings: S. cerevisiae rad18 mutant growth inhibition, hits give high values
In short: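 DNA-repair-defective yeast; compound treatment; growth inhibition scored against vehicle.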

[16] = NCI Yeast Anticancer Drug Screen. Data for the mlh1 strain (AID 171);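 also: 0% = growth of vehicle-treated control cultures of the same strain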; settings: S. cerevisiae mlh1 strain growth inhibition, hits give high values
In short: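 Test agents were incubated with yeast bearing a defined DNA damage repair or cell cycle control alteration; values are growth inhibition normalised to vehicle-treated cultures.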

[17] = at 5.0 µM (retest, dose inferred, filed as 0.5)
[18] = at 50.0 µM (retest, dose inferred, filed as 5.0)

Measured: growth inhibition

Nc1cc2c(cc1N)-c1ccccc1C2=O
inactive: [1]; at 1.2 µM -3% | [1]; at 3.7 µM -3% | [1]; at 11.0 µM 2% | [1]; at 33.0 µM 23% | [2]; at 1.2 µM -2% | [2]; at 3.7 µM -3% | [2]; at 11.0 µM -4% | [2]; at 33.0 µM 3% | [2]; at 100.0 µM 36% | [3]; at 1.2 µM 1% | [3]; at 3.7 µM 9% | [3]; at 11.0 µM 18% | [3]; at 33.0 µM 31% | [4]; at 1.2 µM -3% | [4]; at 3.7 µM -2% | [4]; at 11.0 µM -2% | [4]; at 33.0 µM 1% | [5]; at 1.2 µM 0% | [5]; at 3.7 µM -57% | [5]; [17] 4% | [5]; at 11.0 µM 19% | [5]; at 33.0 µM 37% | [5]; [18] 67% | [6]; at 1.2 µM -2% | [6]; at 3.7 µM -4% | [6]; [17] 0% | [6]; at 11.0 µM -1% | [6]; at 33.0 µM 9% | [6]; [18] 23% | [6]; at 50.0 µM 39% | [7]; at 1.2 µM -1% | [7]; at 3.7 µM 3% | [7]; at 11.0 µM 8% | [7]; at 33.0 µM 26% | [8]; [17] -8% | [8]; [18] 17% | [8]; at 50.0 µM -11.9% | [9]; at 1.2 µM -3% | [9]; at 3.7 µM 0% | [9]; at 11.0 µM 2% | [9]; at 33.0 µM 2% | [9]; at 100.0 µM 13% | [10]; [17] -10% | [10]; [18] 15% | [10]; at 50.0 µM -0.1% | [11]; at 1.2 µM -2% | [11]; at 3.7 µM 1% | [11]; [17] 0% | [11]; at 11.0 µM 0% | [11]; at 33.0 µM 4% | [11]; [18] 49% | [11]; at 50.0 µM 45.1% | [11]; at 100.0 µM 65% | [12]; at 1.2 µM -3% | [12]; at 3.7 µM 6% | [12]; at 11.0 µM -2% | [12]; at 33.0 µM 1% | [12]; at 100.0 µM 41% | [13]; at 1.2 µM -3% | [13]; at 3.7 µM -3% | [13]; at 11.0 µM -1% | [13]; at 33.0 µM 6% | [14]; [17] 0% | [14]; [18] 57% | [14]; at 50.0 µM 68.7% | [15]; at 1.2 µM -3% | [15]; at 3.7 µM 1% | [15]; at 11.0 µM 5% | [15]; at 33.0 µM 21%
active: [1]; at 100.0 µM 87% | [3]; at 100.0 µM 70% | [4]; at 100.0 µM 95% | [5]; at 50.0 µM 71.4% | [5]; at 100.0 µM 92% | [6]; at 100.0 µM 70% | [7]; at 100.0 µM 97% | [13]; at 100.0 µM 74% | [15]; at 100.0 µM 93%

O=P(C(=S)Nc1c(Cl)cccc1Cl)(c1ccccc1)c1ccccc1
active: [1]; at 100.0 µM 97% | [2]; at 100.0 µM 96% | [4]; at 100.0 µM 95% | [5]; [17] 73% | [5]; [18] 99% | [5]; at 50.0 µM 87.7% | [5]; at 100.0 µM 95% | [6]; [17] 71% | [6]; [18] 99% | [6]; at 50.0 µM 91% | [6]; at 100.0 µM 94% | [7]; at 100.0 µM 94% | [8]; [18] 95% | [8]; at 50.0 µM 88.3% | [9]; at 100.0 µM 95% | [10]; [18] 96% | [10]; at 50.0 µM 89.9% | [11]; [18] 75% | [11]; at 50.0 µM 89% | [11]; at 100.0 µM 97% | [12]; at 100.0 µM 96% | [16]; at 100.0 µM 95% | [14]; [18] 98% | [14]; at 50.0 µM 87.2% | [15]; at 100.0 µM 96%
inactive: [1]; at 1.2 µM 21% | [1]; at 3.7 µM 24% | [1]; at 11.0 µM 22% | [1]; at 33.0 µM 24% | [2]; at 1.2 µM 31% | [2]; at 3.7 µM 25% | [2]; at 11.0 µM 18% | [2]; at 33.0 µM 24% | [3]; at 1.2 µM 6% | [3]; at 3.7 µM 8% | [3]; at 11.0 µM 24% | [3]; at 33.0 µM 19% | [3]; at 100.0 µM 31% | [4]; at 1.2 µM 11% | [4]; at 3.7 µM -16% | [4]; at 11.0 µM -11% | [4]; at 33.0 µM -1% | [5]; at 1.2 µM 20% | [5]; at 3.7 µM 8% | [5]; at 11.0 µM 14% | [5]; at 33.0 µM 1% | [6]; at 1.2 µM 5% | [6]; at 3.7 µM 9% | [6]; at 11.0 µM 14% | [6]; at 33.0 µM 7% | [7]; at 1.2 µM -13% | [7]; at 3.7 µM -14% | [7]; at 11.0 µM -16% | [7]; at 33.0 µM -18% | [8]; [17] -6% | [9]; at 1.2 µM 8% | [9]; at 3.7 µM 21% | [9]; at 11.0 µM 15% | [9]; at 33.0 µM 16% | [10]; [17] 41% | [11]; at 1.2 µM 0% | [11]; at 3.7 µM 4% | [11]; [17] 21% | [11]; at 11.0 µM 14% | [11]; at 33.0 µM 11% | [12]; at 1.2 µM 21% | [12]; at 3.7 µM 8% | [12]; at 11.0 µM 15% | [12]; at 33.0 µM 35% | [16]; at 1.2 µM 10% | [16]; at 3.7 µM 10% | [16]; at 11.0 µM 0% | [16]; at 33.0 µM 6% | [14]; [17] 60% | [15]; at 1.2 µM -12% | [15]; at 3.7 µM -20% | [15]; at 11.0 µM -22% | [15]; at 33.0 µM -12%
